High-throughput results: PubChem BioAssay, several laboratories
Bead autofluor = flagged as autofluorescent in microsphere protease counterscreen; AID 624483; fluorescence intensity (no concentration beside the values); compound autofluorescence counterscreen, microsphere flow cytometry; active compounds read high; hit rate 3.1% among 360,000; in the data active = fluorescence intensity above about 16000; inconclusive = no clear call, values can overlap the other calls
Anthrax LF inh2 = anthrax lethal factor protease inhibition | P15917 | multiplex microsphere protease cleavage assay, LF | inhibition, % at 10 µM | hit rate 0.12% among 360,000 | AID 588501
BoNT-A LC inh2 = blocks Botulinum neurotoxin A light chain protease. multiplex microsphere protease substrate cleavage, flow cytometry. inhibition, % at 10 µM. hit rate 0.17% among 360,000
TcdB inh = TcdB glycohydrolase inhibition; TcdB glycohydrolase enzymatic assay, plate reader; inhibition, % at 9.99 µM; hit rate 0.24% among 350,000; in the data active = inhibition above about 10%
BoNT F protease = blocks Botulinum neurotoxin F light chain protease; Multiplex microsphere protease cleavage assay, flow cytometry; inhibition, % at 10 µM; hit rate 0.22% among 360,000; in the data active = inhibition above about 35%, passing the limit was not always enough; inconclusive = no clear call, values can overlap the other calls
Numbers stand for hits; – = inactive; ? = inconclusive; · = not tested or not shown; + = active, no number. The entries come from a sample that favours hits as a whole. Rule as the data show it, unless noted: active = inhibition above about 30%; inconclusive = no clear call, values can overlap the other calls; inactive = below that.

SMILES	Bead autofluor	Anthrax LF inh2	BoNT-A LC inh2	TcdB inh	BoNT F protease
Cn1cnc(S(=O)(=O)N[C@H]2C=C[C@@H](CC(=O)N3CCN(c4ccccc4)CC3)O[C@H]2CO)c1	·	·	·	–	·
CC(=O)c1sc(NC(=O)C=C(C)C)nc1C	17371	–	–	·	–
N#C[C@@H]1[C@@H](c2ccc(-c3cccc(F)c3)cc2)[C@@H](CO)N1C(=O)NC1CCCCC1	·	·	·	–	·
CCCCN1C(=O)NC(NS(=O)(=O)c2ccc(N)cc2)(C(F)(F)F)C1=O (stereo unspecified)	19835	–	–	·	–
O=C(Nc1ccc(Cl)cc1)N[C@@H]1CC[C@H](CCn2cc(C3(O)CCCC3)nn2)O[C@@H]1CO	·	·	·	–	·
O=C(NCC1CCCO1)C(C(=O)c1ccc(F)cc1)n1ccccc1=O (stereo unspecified)	21506	–	–	·	–
CO[C@@H]1CN(C)C(=O)c2ccc(NS(=O)(=O)c3ccccc3)cc2OC[C@H](C)N(Cc2ccccn2)C[C@@H]1C	·	·	·	–	·
CCC(CC)N1CCN(Cc2nc3ccccc3c(=O)n2-c2ccc(F)cc2)CC1	–	–	–	–	?
CCCC(O)C#Cc1cnc2c(c1)C(=O)N([C@H](C)CO)C[C@H](C)[C@H](CN(C)S(=O)(=O)c1ccc(OC)cc1)O2 (stereo partly specified)	·	·	·	–	·
CNCCCOc1ccc(C)cc1Br	20475	–	?	·	–
O=C(O)c1cc(N2C(=O)C3C4C=CC(C4)C3C2=O)ccc1NCc1cccnc1 (stereo unspecified)	23049	–	–	·	–
CN1CCN(c2ccccc2NC(=O)Cc2ccc(Cl)cc2)CC1	21557	–	–	–	–
Cc1cccc(NC(=O)CCSc2nncn2C)c1	22260	–	–	·	–
O=C(COc1ccc(Cl)cc1Cl)NCc1ccncc1	19178	–	–	·	–
COc1ccc(NC(=O)CSc2nnc(-c3ccc(C)cc3)n2N)cc1	–	–	–	·	–
COC(=O)c1ccc(Cl)c(NC(=O)CN(c2ccc3c(c2)OCO3)S(C)(=O)=O)c1	20796	–	–	·	–
COc1cc(/C=C2/SC(=S)N(CC(=O)Nc3cccnc3)C2=O)cc(OC)c1OC	–	–	31	·	–
COC(=O)c1ccccc1NC(=S)NC(=O)COc1ccc(C(C)C)cc1	–	–	–	–	–
O=C(NCCc1ccccc1)C1CC(=O)N(c2ccc3c(c2)OCCO3)C1 (stereo unspecified)	·	·	·	–	·
CCOc1ccccc1NC(=O)c1c(NC(=O)CCC(=O)O)sc2c1CCCCC2	–	–	–	–	–
Cc1nc2scc(-c3ccccc3)c2c(=O)n1N	–	–	–	·	–
C[C@H](CO)N1C[C@H](C)[C@H](CN(C)C(=O)CN2CCOCC2)Oc2ncc(C3=CCCC3)cc2C1=O	·	·	·	–	·
CO[C@@H]1CN(C)C(=O)c2cc(NS(=O)(=O)c3cn(C)cn3)ccc2OC[C@@H](C)N(Cc2cccc(F)c2)C[C@@H]1C	·	·	·	–	·
COc1cc(NC(=O)c2cc(Cl)ccc2Cl)ccc1-c1cc2ccccc2oc1=O	22732	–	–	·	–
Cc1nc(NS(=O)(=O)c2cccs2)c2c3c(sc2n1)CCC3	–	–	–	·	–
SMILES	Bead autofluor	Anthrax LF inh2	BoNT-A LC inh2	TcdB inh	BoNT F protease
COc1ccc(/C(C)=C2/SC(=S)N(CCC(=O)O)C2=O)cc1	19144	–	?	·	–
CC(C)NC(=O)NC(=O)COC(=O)CCOc1ccccc1	24104	–	–	·	–
CN1CCN(C(=O)C[C@@H]2C=C[C@@H](NS(=O)(=O)c3cccc(F)c3)[C@H](CO)O2)CC1	·	·	·	–	·
COc1ccc(Cl)cc1N(CC(=O)NC(C(C)C)C(C)C)S(C)(=O)=O	–	–	–	·	–
O=C(NCCN1CCOCC1)C1CCC(=O)N1Cc1ccc(F)cc1 (stereo unspecified)	24197	–	–	·	–
Cc1noc(C)c1NC(=O)N[C@@H]1C=C[C@@H](CC(=O)NCCCN(C)C)O[C@H]1CO	·	·	·	–	·
Nc1nnc(SCC(=O)Nc2ccc3c(c2)OCCO3)s1	17217	–	–	·	–
COc1ccc(OC)c(N2C(=O)C(Cl)=C(N3CCOCC3)C2=O)c1	–	–	–	·	–
C[C@@H]1CN([C@H](C)CO)C(=O)c2cc(NS(=O)(=O)c3ccc(F)cc3)ccc2O[C@H]1CN(C)C(=O)Nc1ccc(C(F)(F)F)cc1	·	·	·	–	·
O=C(COc1ccc(/C=N/NC(=O)c2ccc(O)cc2)cc1)Nc1cccc([N+](=O)[O-])c1	–	–	–	15.4	–
Cc1ccc(S(=O)(=O)NCC[C@@H]2CC[C@@H](NS(=O)(=O)c3ccccc3Cl)[C@@H](CO)O2)cc1	·	·	·	–	·
C[C@@H]1CN([C@H](C)CO)C(=O)c2cc(N(C)C)ccc2O[C@@H](C)CCCCO[C@@H]1CN(C)Cc1ccc2c(c1)OCO2	·	·	·	–	·
CC(C)n1nnnc1-c1cccc(Cl)c1	17953	–	–	·	–
CCOC(=O)Cc1csc(NC(=O)C2C3C=CC(C3)C2C(=O)O)n1 (stereo unspecified)	–	–	–	·	–
COc1ccc(C)cc1S(=O)(=O)N1c2ccccc2CC1C (stereo unspecified)	17618	–	–	·	–
O=C(O)/C(=C\c1ccco1)NC(=O)c1cccc2ccccc12	20299	–	–	–	–
Cc1cc(/C=C\c2ccc3cc(N(C)C)ccc3[n+]2C)c(C)n1-c1ccccc1	–	–	–	·	+
COc1cccc(-c2ccc([C@@H]3[C@@H](CO)N4C(=O)CNC[C@H]34)cc2)c1	·	·	·	–	·
Cc1cccc(NC(=O)/C(C#N)=C\c2cccnc2)c1	17179	–	–	·	–
CCCCOC(=O)Nc1ccc(C(=O)OCCC)cc1	22577	–	–	·	–
CCOC(=O)CNC(=O)c1ccccc1	–	–	–	·	–
S=c1nc(C2CCCCC2)[nH][nH]1	17098	–	–	·	–
Nc1cc2c([N+](=O)[O-])cccc2o1	–	–	–	·	38
CCCCNC(=O)Nc1cc(C(F)(F)F)c[nH]c1=O	24583	–	–	·	–
COc1ccc(N2C(=O)CSC2c2ccc3c(c2)OCO3)c(OC)c1 (stereo unspecified)	–	–	–	·	–
SMILES	Bead autofluor	Anthrax LF inh2	BoNT-A LC inh2	TcdB inh	BoNT F protease
C[C@H]1CCCCO[C@H](CN(C)Cc2ccc(C(=O)O)cc2)[C@@H](C)CN([C@@H](C)CO)C(=O)c2cc(NC(=O)Nc3ccc(C(F)(F)F)cc3)ccc2O1	·	·	·	–	·
Cc1cc(C)c(NC(=O)CN2C(=O)NC3(CCCCC3)C2=O)c(C)c1	20379	–	–	–	–
CN1[C@@H]2c3ccc(-c4ccccc4)c(=O)n3C[C@H]1[C@H](CO)[C@H]2C(=O)NCCc1ccccc1	·	·	·	–	·
CCOC(=O)C1=C(C)N=c2s/c(=C\c3ccc(OCC(=O)O)cc3)c(=O)n2C1c1ccccc1 (stereo unspecified)	–	–	–	–	–
CC=Cc1ccc2n(c1=O)C[C@H]1[C@H](CO)[C@@H](C(=O)NCC3CC3)N(CCC)[C@@H]21 (mixture of isomers)	·	·	·	–	·
CCOC(=O)c1nnc(-c2ccccc2)nc1NCc1ccccc1	24408	–	–	·	–
